According to the supplement of paper PMC6555819:

Columns and labels:
Assay in all cases: PBM binding z-score (relative to random genomic background probes); higher = stronger binding; sequences stand for … in GC…GCGATTGACAGCGTAGAATGAAGG
[1] = tested on: FXR:RXRa (NR concentration 270 nM, RXRa partner concentration 90 nM)
Procedure, shortened: (§1)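 The probes on custom Agilent 4×180K protein-binding microarrays were double-stranded, with 34-nt variable regions bearing direct-repeat seeds, single-nucleotide variants, half-site ablations and random human genomic background sequences. Incubation lasted 1 h with ligand-free nuclear receptor dimers in PBS pH 7.4, 2% milk, 0.02% Triton X-100, 1 mM DTT, 0.2 mg/mL BSA and 0.4 mg/ml salmon testes DNA. Antibodies against each partner (one per run) detected bound dimers, and fluorescence scans were regression-normalized. Binding z-scores take the random background probes as reference.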

[2] = tested on: LXRa:RXRa (NR concentration 270 nM, RXRa partner concentration 90 nM)
Procedure, shortened: as §1

[3] = tested on: LXRa homodimer (NR concentration 270 nM)
Procedure, shortened: as §1

[4] = tested on: LXRb:RXRa (NR concentration 270 nM, RXRa partner concentration 90 nM)
Procedure, shortened: as §1

[5] = tested on: LXRb homodimer (NR concentration 270 nM)
Procedure, shortened: as §1

[6] = tested on: PPARa:RXRa (NR concentration 270 nM, RXRa partner concentration 90 nM)
Procedure, shortened: as §1

[7] = tested on: PPARg:RXRa (NR concentration 180 nM, RXRa partner concentration 90 nM)
Procedure, shortened: as §1

[8] = tested on: PPARg:RXRa 270nM:90nM, anti-RXR (NR concentration 270 nM, RXRa partner concentration 90 nM)
Procedure, shortened: as §1

[9] = tested on: PPARg:RXRa 30nM:10nM, anti-RXR (NR concentration 30 nM, RXRa partner concentration 10 nM)
Procedure, shortened: as §1

[10] = tested on: PPARg:RXRa 90nM:30nM, anti-RXR (NR concentration 90 nM, RXRa partner concentration 30 nM)
Procedure, shortened: as §1

Sequence	PBM binding z-score [1]	PBM binding z-score [2]	PBM binding z-score [3]	PBM binding z-score [4]	PBM binding z-score [5]	PBM binding z-score [6]	PBM binding z-score [7]	PBM binding z-score [8]	PBM binding z-score [9]	PBM binding z-score [10]
CCTACTAGGCCATCAGGTCATTGATATCAACGTT	2.15	1.63	1.62	2.16	0.844	3.19	3.75	4	2.04	3.5
AGACTGAGGTTAAGATCAGGGAAACAGAATACAT	2.11	1.75	-0.133	1.6	-0.417	2.92	1.21	1.18	0.748	0.879
TCTCGGAGGACACGAATGTCAGAGCTTTCCAGAG	0.579	-0.0398	-0.547	-0.175	-0.958	0.22	-0.0172	0.69	1.96	1.29
TCATATACGTAAATGCTAGGTGAAAGTCCGATCT	0.742	0.449	0.327	0.861	0.278	0.771	0.633	2.14	3.51	2.66
CTACCAAGGTGAACAAGGTCGTCGATTACTATTC	1.41	1.49	0.0578	1.95	-0.568	2.77	1.41	1.59	0.0715	0.943
TGAATGAGGTTATAAGCTCAGGGAACGTTGCAAA	1.24	0.975	-0.535	1.01	-0.391	2.67	0.877	2.07	0.7	1.54
TAGCCTTGGTCATGGGCCAGTATACCACGCGAAC	-0.772	-0.685	-0.571	-0.54	-1.16	-0.311	0.351	-0.0225	-0.592	-0.107
CAAACTAGGTCAAGATGTCAAAGTCCGCTTCCCG	3.9	3.18	0.475	2.4	0.306	4.98	8.33	7.27	4.86	7.04
TCGTGTAGATCAGCAGGTTAAGAAAGCTGGCCAA	-0.188	0.0517	-0.312	0.0213	-0.844	0.437	-0.564	0.79	1.98	1.42
GCTAGTTGGTGAGTAAAAGGTCACACACCGGTCG	3.1	3.92	3.81	3.79	-0.0196	4.55	3.87	5.23	3.09	4.99
GCTTACGGGTCTAAGGTTATAGCATGAATAGAAT	0.749	0.664	-0.0717	1.2	-0.249	2.66	3.28	4.67	3.06	4.64
TAGCCTAGGTCACTGGGCCAGTATAGTACGCATC	3.22	2.31	-0.331	1.92	-0.779	4	5.05	4.62	1.68	3.41
CCTGCTAGGTCAAGGTCAGCTAATCTACAGTATG	4.87	3.95	1.09	3.19	0.294	4.45	3.7	4.63	1.39	3.47
CAGCCTAGCTCAGGGCCAGTATAGGAGGAACGTT	-1.13	-1.14	-0.395	-1.15	-1.28	-1.21	-0.195	-1.24	-1.24	-1.17
ATCGCTAGGTAACAAGTTCAGTGAAAGAGAGGAC	-0.045	0.0443	-0.0365	-0.0294	-0.328	0.506	0.393	0.468	-0.139	0.219
CGAACGAGGGCATGAGTTGATCGCAAATGCCGAT	0.394	0.374	-0.273	0.109	-0.729	1.45	1.22	1.32	0.129	0.937
GCTAGCACGCCATTTGGGTCACTCAATGACGGGC	-0.103	-0.15	-0.585	-0.179	-1.07	1.13	0.747	0.379	-0.294	0.152
ATCGAAAGGTAGTGAGGTGAGTATACAGAAAGGC	0.0464	-0.187	0.0161	-0.247	-0.154	0.153	0.582	0.0693	0.155	0.0111
ACTATTAGTTGACTTAGGGCATCCGATACGACGC	-0.0291	0.0994	0.216	-0.154	0.3	-0.203	0.827	0.149	0.353	0.396
CCGACTGGGGCAGAGAGGTTACCATACCATCCGG	-0.137	0.273	-0.349	0.271	-1.44	1.48	1.35	1.6	-0.221	0.899
CCTGCTAGGTCACGGTCAGCTAATCTACAGTATG	4.56	3.65	0.541	2.45	0.134	4.05	4.31	4.17	1.72	3.2
CCTACCAGGCCAGGGTCACTCAAGCATTTCGCTT	2.09	1.56	-0.206	2.18	-0.678	2.88	0.899	1.61	-0.554	0.539
GCTTGTACATCAAGGTTAAGAAAGACTAAGCTAA	0.247	0.691	-0.229	0.559	-0.133	0.96	0.118	0.299	-0.184	0.084
CCTAGCAGGCCAATTTGGGTCACTCAAGGCTTGA	1.3	1.3	-0.0886	1.16	-1.16	2.37	0.558	0.917	-0.434	0.671
TCTTGTAGATCAAGCAGGTTAAGAACGCCTGAGT	0.558	0.44	-0.0745	0.534	-0.492	0.851	-0.197	1.21	2.6	1.7
